Data as given in PubChem BioAssay (Tox21).
Inconclusive results are not listed. A call without a number means that no potency is given here. The source made the active and inactive calls. Unless noted, the call rests on the fitted dose curve; in most records, active means well fitted curve in the direction sought with a large enough effect in the repeat runs; inconclusive means weak or mixed curves; inactive means no such curve, though single readings can be large; an effect the other way counts as inactive or inconclusive.

What was measured:
[1] = qHTS assay to identify small molecule antagonists of the estrogen related receptor (ERR) signaling pathway from Tox21 library - cell viability counter screen (AID 1224834); further: nearly all actives have a fitted effect of over 30% in size; further: potency means the concentration at half of the fitted maximal effect
Procedure, shortened: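 Seeded ERR cells were rested 6 h at 37 C/5% CO2 before compounds, positive and negative controls or DMSO were added. Incubation continued for 17.5 h, and viability was then quantified by CellTiter-Fluor fluorescence.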

[2] = qHTS assay to identify small molecule antagonists of the constitutive androstane receptor (CAR) signaling pathway - cell viability counter screen (AID 1224837); further: nearly all actives have a fitted effect of over 45% in size; further: potency means the concentration at half of the fitted maximal effect
Procedure, shortened: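 To flag cytotoxic false antagonists, HepG2 hCAR/CYP2B6-2.2kb cells were treated 23 hr with 15-concentration compound series and 50 nM CITCO at 37 C/5% CO2; CellTiter-Fluor fluorescence was the measured end point.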

[3] = biological target: Nuclear receptor subfamily 1 group I member 3 (Homo sapiens) (UniProt Q14994); test: qHTS assay to identify small molecule antagonists of the constitutive androstane receptor (CAR) signaling pathway (AID 1224838);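 further: HepG2 cells stably expressing hCAR with CYP2B6 luciferase reporter stimulated by CITCO; nearly all actives have a fitted effect of over 40% in size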; further: potency means the concentration at half of the fitted maximal effect
Procedure, shortened: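 Human hepatoma HepG2 cells expressing hCAR and a CYP2B6 promoter (2.2 kb) luciferase construct; compound titration (15 points) with 50 nM CITCO final, 24 h at 37 C/5% CO2; luminescence via ONE-Glo after 30 min at room temperature.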

[4] = biological target: Nuclear receptor subfamily 1 group I member 3 (Homo sapiens) (UniProt Q14994); test: qHTS assay to identify small molecule agonists of the constitutive androstane receptor (CAR) signaling pathway (AID 1224839); further: nearly all actives have a fitted effect of over 15% in size; further: potency means the concentration at half of the fitted maximal effect
Procedure, shortened: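 HepG2-CYP2B6-hCAR cells, 2500/well, 4 h pre-incubation; compounds 15 conc.; PK11195 0.75 uM final; 24 h, 37 C/5% CO2; ONE-Glo luciferase read.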

[5] = qHTS assay to identify small molecule antagonists of the estrogen related receptor signaling pathway with the pleiotropic PPARgamma coactivator (PGC) from Tox21 10K library - cell viability counter screen (AID 1224840; active means well fitted cell-killing curve with a large enough effect in the repeat runs, not every such curve was filed as active; further: nearly all actives have a fitted effect of over 40% in size; further: potency means the concentration at half of the fitted maximal effect)
Procedure, shortened: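 Seeded PGC/ERR cells (2,000/well, 6 h, 37 C/5% CO2) get compound by pin tool; 17.5 h incubation at 37 C; CellTiter-Fluor added, 30 min, fluorescence measured.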

[6] = qHTS assay to identify small molecule agonists of the estrogen related receptor signaling pathway with the pleiotropic PPARgamma coactivator (PGC) from Tox21 10K library (AID 1224842); further: nearly all actives have a fitted effect of over 15% in size
Procedure, shortened: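 PGC/ERR reporter cells (NTP line) were seeded 2,000 per well, rested 6 h at 37 C/5% CO2, then pin-dosed with compounds in DMSO for 18 h at 37 C; luciferase read by One-Glo luminescence after 30 min at room temperature.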

[7] = biological target: Luciferin 4-monooxygenase (Photinus pyralis) (UniProt P08659); test: qHTS assay to identify small molecule inhibitors of firefly luciferase (AID 1224835); further: series mostly up to about 120 µM; nearly all actives have a fitted effect of over 25% in size
Procedure, shortened: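 Quantitative HTS format; KM concentrations of both substrates. Purified P. pyralis FLuc activity quantified from luminescence images.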

[8] = biological target: Thyrotropin receptor (Homo sapiens) (UniProt P16473); test: qHTS assay to identify small molecule agonists of the thyroid stimulating hormone receptor (TSHR) signaling pathway (AID 1224843; calls by dose curve; further: nearly all actives have a fitted effect of over 45% in size)
Procedure, shortened: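 Compounds are titrated over 15 concentrations, in triplicate, onto TSHR-HEK293 cells seeded at 800/well. Plates sit 30 min at room temperature before cAMP-d2 and anti-cAMP cryptate are added; signal is read after a further hour.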

[9] = qHTS assay to identify small molecule antagonists of the estrogen related receptor signaling pathway with the pleiotropic PPARgamma coactivator (PGC) from Tox21 10K library (AID 1224841; call rule not given here; further: actives are mostly falling curves and most rising ones were filed inactive; nearly all actives have a fitted effect of over 50% in size; further: potency means the concentration at half of the fitted maximal effect)
Procedure, shortened: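 Test chemicals dissolved in DMSO were applied to pre-incubated (6 h) PGC/ERR cells at 2,000 cells/well for an 18 h, 37 C treatment; reporter luminescence was then read using One-Glo.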

[10] = qHTS assay to identify small molecule agonists of the constitutive androstane receptor (CAR) signaling pathway - cell viability counter screen (AID 1224836); further: series mostly up to about 92 µM; nearly all actives have a fitted effect of over 45% in size
Procedure, shortened: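 HepG2-CYP2B6-hCAR, 2500 cells/well, 4 h pre-incubation; cpd 15 conc + PK11195 0.75 uM final; 23 h, 37 C/5% CO2; CellTiter-Fluor, fluorescence.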

Sequence of Luciferin 4-monooxygenase (Photinus pyralis) (P08659 whole entry, looked up): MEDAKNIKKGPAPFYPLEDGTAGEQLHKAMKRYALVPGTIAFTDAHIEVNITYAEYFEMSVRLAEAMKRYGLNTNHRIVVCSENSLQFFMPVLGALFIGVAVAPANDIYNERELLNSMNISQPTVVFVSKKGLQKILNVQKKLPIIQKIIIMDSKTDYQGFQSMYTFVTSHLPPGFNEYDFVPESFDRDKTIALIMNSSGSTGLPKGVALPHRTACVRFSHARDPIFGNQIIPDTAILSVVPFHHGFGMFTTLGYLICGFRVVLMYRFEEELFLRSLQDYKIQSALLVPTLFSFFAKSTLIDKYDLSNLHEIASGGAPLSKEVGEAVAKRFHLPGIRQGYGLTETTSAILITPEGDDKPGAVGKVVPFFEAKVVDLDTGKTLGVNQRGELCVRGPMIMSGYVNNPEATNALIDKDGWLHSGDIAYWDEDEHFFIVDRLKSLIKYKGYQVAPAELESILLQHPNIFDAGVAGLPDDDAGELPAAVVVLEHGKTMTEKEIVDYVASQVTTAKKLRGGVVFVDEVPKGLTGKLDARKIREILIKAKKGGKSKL
Sequence of Thyrotropin receptor (Homo sapiens) (P16473 whole entry, looked up): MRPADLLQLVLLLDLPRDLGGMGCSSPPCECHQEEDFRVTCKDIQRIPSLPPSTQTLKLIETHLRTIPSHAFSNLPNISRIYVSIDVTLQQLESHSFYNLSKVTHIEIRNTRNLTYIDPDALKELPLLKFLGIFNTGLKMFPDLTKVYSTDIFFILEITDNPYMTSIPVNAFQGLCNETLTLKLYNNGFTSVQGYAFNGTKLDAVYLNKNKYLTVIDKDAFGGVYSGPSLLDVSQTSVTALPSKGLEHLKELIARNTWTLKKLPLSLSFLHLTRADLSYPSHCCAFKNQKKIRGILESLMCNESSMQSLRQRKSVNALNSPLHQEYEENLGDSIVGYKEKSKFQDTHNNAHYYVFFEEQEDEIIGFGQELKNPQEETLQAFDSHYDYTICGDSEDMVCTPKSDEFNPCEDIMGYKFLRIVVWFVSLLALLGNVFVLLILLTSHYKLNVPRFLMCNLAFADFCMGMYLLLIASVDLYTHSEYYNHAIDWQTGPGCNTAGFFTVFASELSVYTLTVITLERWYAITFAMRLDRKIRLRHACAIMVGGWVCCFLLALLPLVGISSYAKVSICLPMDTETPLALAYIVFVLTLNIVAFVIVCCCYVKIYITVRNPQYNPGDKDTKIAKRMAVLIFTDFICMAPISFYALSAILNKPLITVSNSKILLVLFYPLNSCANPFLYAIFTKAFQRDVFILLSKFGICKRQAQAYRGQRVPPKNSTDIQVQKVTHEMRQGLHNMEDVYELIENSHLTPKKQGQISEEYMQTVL
Sequence of Nuclear receptor subfamily 1 group I member 3 (Homo sapiens) (Q14994 whole entry, looked up): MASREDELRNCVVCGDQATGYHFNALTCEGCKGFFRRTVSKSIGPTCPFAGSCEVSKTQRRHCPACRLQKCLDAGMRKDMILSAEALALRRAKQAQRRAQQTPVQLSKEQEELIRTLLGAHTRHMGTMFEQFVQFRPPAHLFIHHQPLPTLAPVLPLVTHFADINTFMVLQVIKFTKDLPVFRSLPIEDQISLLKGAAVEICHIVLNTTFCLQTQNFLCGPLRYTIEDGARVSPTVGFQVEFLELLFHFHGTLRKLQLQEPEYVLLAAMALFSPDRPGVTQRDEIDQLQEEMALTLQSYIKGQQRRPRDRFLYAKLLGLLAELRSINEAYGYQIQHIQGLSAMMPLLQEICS

Row | SMILES | Potency [1] | Potency [2] | Potency [3] | Potency [4] | Potency [5] | Potency [6] | Potency [7] | Potency [8] | Potency [9] | Potency [10]
1 | C[C@H]1c2cccc(O)c2C(O)=C2C(=O)[C@]3(O)C(O)=C(C(N)=O)C(=O)[C@@H](N(C)C)[C@@H]3[C@@H](O)[C@@H]21 | inactive | inactive | inactive | inactive | inactive | inactive | – | – | – | –
2 | CC[C@]1(O)C[C@H]2CN(CCc3c([nH]c4ccccc34)[C@@](C(=O)OC)(c3cc4c(cc3OC)N(C=O)[C@H]3[C@@](O)(C(=O)OC)[C@H](OC(C)=O)[C@]5(CC)C=CCN6CC[C@]43[C@@H]65)C2)C1 | – | – | 0.211 µM (active) | inactive | – | – | inactive | inactive | – | –
3 | O=C1Cc2ccccc2N1c1c(Cl)cccc1Cl | – | inactive | inactive | 30.6 µM (active) | inactive | inactive | inactive | – | inactive | –
4 | O=c1c(O)c(-c2ccc(O)cc2)oc2cc(O)cc(O)c12 | – | inactive | inactive | 36.8 µM (active) | inactive | inactive | – | inactive | – | inactive
5 | Oc1ccc(Cl)c2cccnc12 | – | – | – | – | inactive | inactive | inactive | inactive | 4.73 µM (active) | –
6 | Nc1nc2ccc([N+](=O)[O-])cc2s1 | – | – | inactive | – | – | – | – | – | – | –
7 | COc1ccccc1N1CCN(CCCCNC(=O)c2ccc(-c3ccc(C(C)=O)cc3)cc2)CC1 | – | inactive | – | – | inactive | – | inactive | inactive | – | inactive
8 | O=Cc1c2ccccc2c(Cl)c2ccccc12 | – | inactive | – | – | – | inactive | – | – | – | –
9 | NC1[C@H]2CN(c3nc4c(cc3F)c(=O)c(C(=O)O)cn4-c3ccc(F)cc3F)C[C@@H]12 (stereo partly specified) | – | – | inactive | – | inactive | – | inactive | inactive | – | inactive
10 | C[C@@H](O[C@H]1OCCN(Cc2n[nH]c(=O)[nH]2)[C@H]1c1ccc(F)cc1)c1cc(C(F)(F)F)cc(C(F)(F)F)c1 | 26.6 µM (active) | inactive | – | – | – | inactive | – | – | 29.8 µM (active) | –
11 | CCOC(=O)c1ccccc1C(=C1C=C(Br)C(=O)C(Br)=C1)c1cc(Br)c(O)c(Br)c1 | – | inactive | – | – | – | inactive | – | inactive | 51.3 µM (active) | inactive
12 | COC(=O)[C@H]1[C@H]2C[C@@H]3c4[nH]c5cc(OC)ccc5c4CCN3C[C@H]2C[C@@H](OC(=O)/C=C/c2ccc(O)c(OC)c2)[C@@H]1OC | – | inactive | inactive | inactive | inactive | inactive | – | – | – | –
13 | Brc1cc2ccccc2c2ccccc12 | inactive | – | – | 17.4 µM (active) | – | inactive | – | – | – | –
14 | O=C=Nc1cccc(C(F)(F)F)c1 | – | inactive | – | – | inactive | inactive | – | inactive | – | inactive
15 | O=C(CCc1ccc(O)cc1)c1c(O)cc(O)cc1O | – | inactive | – | – | – | inactive | – | inactive | inactive | inactive
16 | CC(C)Nc1cccnc1N1CCN(C(=O)c2cc3cc(NS(C)(=O)=O)ccc3[nH]2)CC1 | – | inactive | inactive | inactive | inactive | inactive | inactive | inactive | – | inactive

Row | SMILES | Potency [1] | Potency [2] | Potency [3] | Potency [4] | Potency [5] | Potency [6] | Potency [7] | Potency [8] | Potency [9] | Potency [10]
17 | CCOC(=O)[C@H](CCc1ccccc1)N[C@@H](C)C(=O)N(CC(=O)O)C1Cc2ccccc2C1 | – | inactive | – | – | inactive | – | inactive | – | – | inactive
18 | CCOc1cccc(-n2cc(C(=O)N3CCN(c4cc(C(=O)O)c5ccccc5c4)CC3)nc2-c2ccc(C)cc2)c1 | – | inactive | inactive | inactive | – | inactive | inactive | – | – | inactive
19 | CN1CC(=O)N2[C@H](c3ccc4c(c3)OCO4)c3[nH]c4ccccc4c3C[C@@H]2C1=O | – | inactive | inactive | inactive | inactive | – | inactive | inactive | – | –
20 | COC(=O)C1=C(C)NC(C)=C(C(=O)O[C@@H]2CCCN(Cc3ccccc3)C2)[C@@H]1c1cccc([N+](=O)[O-])c1 | – | inactive | inactive | inactive | inactive | inactive | inactive | inactive | – | –
21 | c1cc(N(CC2CO2)CC2CO2)ccc1Cc1ccc(N(CC2CO2)CC2CO2)cc1 (stereo unspecified) | 43.3 µM (active) | 54.5 µM (active) | – | inactive | 30.6 µM (active) | inactive | – | – | – | –
22 | OC[C@H]1O[C@@H](n2cnc3c(=S)nc[nH]c32)[C@H](O)[C@@H]1O | – | – | 1.88 µM (active) | inactive | inactive | inactive | inactive | inactive | inactive | –
23 | COc1cc(N)c(Cl)cc1C(=O)NC1CCN(CCCOc2ccc(F)cc2)CC1OC (stereo unspecified) | – | inactive | – | – | – | inactive | inactive | inactive | – | inactive
24 | C/C=C\C/C=C/CCCCCCCCOC(C)=O | – | inactive | inactive | inactive | inactive | inactive | inactive | inactive | – | inactive
25 | CC(=O)[C@H]1[C@H](C#N)C[C@H]2[C@@H]3CC=C4C[C@@H](O)CC[C@]4(C)[C@H]3CC[C@@]21C | – | inactive | – | – | inactive | inactive | inactive | – | inactive | inactive
26 | CC(C)(O)c1ccc(CNC(=O)c2cccnc2Oc2ccc3nonc3c2)cc1 | – | inactive | inactive | 24.3 µM (active) | – | inactive | inactive | inactive | – | inactive
27 | C=CC(=O)OCC1CC2CC1C1CCC(COC(=O)C=C)C21 (stereo unspecified) | – | inactive | inactive | inactive | 68.6 µM (active) | – | inactive | inactive | – | inactive
28 | CN(C(=O)CN(CCO)CC(=O)N(C)C(C)(C)Cc1ccccc1)C(C)(C)Cc1ccccc1 | – | inactive | inactive | inactive | inactive | inactive | inactive | – | – | inactive
29 | CCOc1ccc(Cc2nccc3cc(OCC)c(OCC)cc23)cc1OCC | – | – | inactive | inactive | inactive | – | inactive | inactive | – | inactive
30 | O=[N+]([O-])c1ccc(O/N=C/c2cc(Br)c(O)c(Br)c2)c([N+](=O)[O-])c1 | 30.5 µM (active) | 34.2 µM (active) | inactive | – | 48.3 µM (active) | – | – | inactive | – | –
31 | COc1cc(C(=O)NCCCCCC(=O)O)cc(OC)c1OC | – | inactive | inactive | inactive | inactive | inactive | inactive | inactive | – | inactive
